Data: PubChem BioAssay (Tox21)
Results filed as inconclusive are left out. Where a call stands in place of a potency, no number is given. Activity calls are given as the source filed them. Unless noted, the call rests on the fitted dose curve; in most records, active means well fitted curve in the direction sought with a large enough effect in the repeat runs; inconclusive means weak or mixed curves; inactive means no such curve, though single readings can be large; an effect the other way counts as inactive or inconclusive.

Experiments:
[1] = qHTS assay to identify small molecule antagonists of the glucocorticoid receptor (GR) signaling pathway - cell viability counter screen (AID 720693); further: nearly all actives have a fitted effect of over 55% in size
[2] = qHTS assay for identifying genotoxic compounds that show differential cytotoxicity against isogenic chicken DT40 cell lines with known DNA damage response pathways - wild type cell line (AID 743012); further: nearly all actives have a fitted effect of over 60% in size; further: potency means the concentration at half of the fitted maximal effect
In short: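 First, wild type DT40 cells were plated at 300 per well and equilibrated about 0.5 h at 37 C/5% CO2. Next, compounds in DMSO were added and exposure lasted 40 h. Finally, CellTiter-Glo was added for 30 min at room temperature and luminescence recorded.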

[3] = qHTS assay for identifying genotoxic compounds that show differential cytotoxicity against isogenic chicken DT40 cell lines with known DNA damage response pathways - Rev3 mutant cell line (AID 743014); further: nearly all actives have a fitted effect of over 55% in size; further: potency means the concentration at half of the fitted maximal effect
[4] = qHTS assay for identifying genotoxic compounds that show differential cytotoxicity against isogenic chicken DT40 cell lines with known DNA damage response pathways - Rad54/Ku70 mutant cell line (AID 743015); further: nearly all actives have a fitted effect of over 60% in size; further: potency means the concentration at half of the fitted maximal effect
[5] = qHTS assay to identify small molecule antagonists of the androgen receptor (AR) signaling pathway using the MDA cell line - cell viability counter screen (AID 743041; further: nearly all actives have a fitted effect of over 45% in size)
In short: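 Viability counter screen run alongside the AR antagonist reporter: cells seeded 5 h before compound, R1881 added, 16 h incubation at 37C without CO2, fluorescent CellTiter-Fluor signal quantified.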

[6] = qHTS assay to identify small molecule antagonists of the thyroid receptor (TR) signaling pathway (AID 743065); further: nearly all actives have a fitted effect of over 55% in size; further: potency means the concentration at half of the fitted maximal effect
In short: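 GH3.TRE-Luc rat pituitary cells carrying two TR response elements driving luciferase were plated for 4 h, given compound plus 1 nM T3 (final), and incubated 23.5 h at 37 C. ONE-Glo luminescence measured reporter inhibition; CellTiter-Fluor fluorescence tracked cytotoxicity.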

[7] = tested on: thyroid hormone receptor (rat, GH3 cells); experiment: qHTS assay to identify small molecule agonists of the thyroid receptor (TR) signaling pathway (AID 743066; calls by dose curve)
[8] = qHTS assay to identify small molecule antagonists of the estrogen receptor alpha (ER-alpha) signaling pathway - cell viability counter screen (AID 743074; calls by dose curve;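 further: HEK293 cells carrying ER-alpha-UAS-bla reporter stimulated with 17beta-estradiol; nearly all actives have a fitted effect of over 45% in size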)
[9] = qHTS assay to identify small molecule antagonists of the estrogen receptor alpha (ER-alpha) signaling pathway using the BG1 cell line - cell viability counter screen (AID 743081);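 further: compound given together with 17beta-estradiol as the ER stimulus; series mostly up to about 70 µM; nearly all actives have a fitted effect of over 45% in size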
Aromatase (Homo sapiens) = Aromatase (Homo sapiens) (UniProt P11511); experiment: qHTS assay to identify aromatase inhibitors (AID 743083); further: series mostly up to about 70 µM; nearly all actives have a fitted effect of over 55% in size
[10] = qHTS assay to identify small molecule antagonists of the androgen receptor (AR) signaling pathway - cell viability counter screen (AID 743033; further: nearly all actives have a fitted effect of over 45% in size)
[11] = qHTS assay to identify small molecule antagonists of the thyroid receptor (TR) signaling pathway - cell viability counter screen (AID 743064); further: nearly all actives have a fitted effect of over 50% in size
In short: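 CellTiter-Fluor readout, 30 min at 37 °C/5% CO2, following 23.5 h incubation of GH3.TRE-Luc cells with test compound and 1 nM T3 (final).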

[12] = target: Estrogen receptor (Homo sapiens) (UniProt P03372); experiment: qHTS assay to identify small molecule antagonists of the estrogen receptor alpha (ER-alpha) signaling pathway (AID 743069; active means well fitted curve in the direction sought with a large enough effect in the signal ratio in the repeat runs, not every such curve was filed as active; the % refers to the signal ratio)
In short: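 Estradiol-stimulated ER-alpha-UAS-bla HEK293 cells, 18 hr compound exposure at 37C. LiveBLAzer B/G substrate, 2 hr RT, fluorescence read.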

[13] = target: Estrogen receptor (Homo sapiens) (UniProt P03372); experiment: qHTS assay to identify small molecule agonists of the estrogen receptor alpha (ER-alpha) signaling pathway (AID 743075; calls by dose curve;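 further: HEK293 GripTite cells with ER-alpha and UAS-driven beta-lactamase reporter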)
[14] = target: Estrogen receptor (Homo sapiens) (UniProt P03372); experiment: qHTS assay to identify small molecule agonists of the estrogen receptor alpha (ER-alpha) signaling pathway using the BG1 cell line (AID 743079); further: nearly all actives have a fitted effect of over 20% in size; further: potency means the concentration at half of the fitted maximal effect
[15] = qHTS assay to identify small molecule antagonists of the estrogen receptor alpha (ER-alpha) signaling pathway using the BG1 cell line (AID 743080; calls by dose curve;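 further: BG1 cells stimulated with 17beta-estradiol alongside compound; series mostly up to about 70 µM; nearly all actives have a fitted effect of over 25% in size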)
In short: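 Endogenous full-length ER-alpha in BG1-Luc-4E2 cells drives a stably integrated 4×ERE luciferase gene; compounds were tested against 17beta-estradiol over 21.5 h, with luminescence and multiplexed viability fluorescence recorded.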

[16] = target: Androgen receptor (Homo sapiens) (UniProt P10275); experiment: qHTS assay to identify small molecule antagonists of the androgen receptor (AR) signaling pathway (AID 743035; active means well fitted inhibition curve with a large enough effect in the signal ratio in the repeat runs, not every such curve was filed as active; the % refers to the signal ratio)
In short: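 Beta-lactamase FRET read (2 h RT incubation with LiveBLAzer B/G) following 16 h of compound plus R1881 treatment of AR-UAS-bla HEK293 cells, which had been pre-incubated 4 h at 37C.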

[17] = target: Androgen receptor (Homo sapiens) (UniProt P10275); experiment: qHTS assay to identify small molecule agonists of the androgen receptor (AR) signaling pathway using the MDA cell line (AID 743040; further: nearly all actives have a fitted effect of over 20% in size)
In short: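 Luminescence from ONE-Glo, read after 30 min at room temperature, reflects MMTV-driven luciferase in MDA-kb2 cells (AR- and GR-responsive). Treatment lasted 16 h at 37C, 0% CO2.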

[18] = target: Androgen receptor (Homo sapiens) (UniProt P10275); experiment: qHTS assay to identify small molecule antagonists of the androgen receptor (AR) signaling pathway using the MDA cell line (AID 743042; further: nearly all actives have a fitted effect of over 55% in size)
In short: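 MDA-kb2 cells (human breast carcinoma, stably carrying an MMTV-luciferase reporter responsive to AR and GR) were plated at 3,000 cells/well and preincubated 5 hr at 37C, then given compound plus R1881 agonist for 16 h. ONE-Glo luminescence was read.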

[19] = target: Androgen receptor (Homo sapiens) (UniProt P10275); experiment: qHTS assay to identify small molecule agonists of the androgen receptor (AR) signaling pathway (AID 743036; active means well fitted activation curve with a large enough effect in the signal ratio in the repeat runs, with a control signal flat, not every such curve was filed as active; the % refers to the signal ratio)
In short: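 Following a 4 h settling period, AR-UAS-bla HEK293 cells were dosed with compounds for 16 h at 37C. A 2 h room-temperature incubation with LiveBLAzer B/G FRET substrate preceded the fluorescence measurement.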

Aromatase (Homo sapiens), sequence (P11511 whole entry, looked up): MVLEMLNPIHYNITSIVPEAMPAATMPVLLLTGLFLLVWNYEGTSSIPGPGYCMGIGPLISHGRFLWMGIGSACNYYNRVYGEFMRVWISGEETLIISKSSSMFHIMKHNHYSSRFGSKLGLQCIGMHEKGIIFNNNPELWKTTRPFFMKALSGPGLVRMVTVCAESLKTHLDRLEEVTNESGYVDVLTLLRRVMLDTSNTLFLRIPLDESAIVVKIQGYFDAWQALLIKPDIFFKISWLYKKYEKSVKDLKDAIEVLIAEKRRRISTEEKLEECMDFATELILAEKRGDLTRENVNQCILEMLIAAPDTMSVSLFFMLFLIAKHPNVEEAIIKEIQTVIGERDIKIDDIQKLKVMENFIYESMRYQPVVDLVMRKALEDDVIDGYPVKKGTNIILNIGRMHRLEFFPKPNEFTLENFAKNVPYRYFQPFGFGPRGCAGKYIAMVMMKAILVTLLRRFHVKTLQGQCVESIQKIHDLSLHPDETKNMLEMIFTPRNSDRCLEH
Androgen receptor (Homo sapiens), sequence (P10275 whole entry, looked up): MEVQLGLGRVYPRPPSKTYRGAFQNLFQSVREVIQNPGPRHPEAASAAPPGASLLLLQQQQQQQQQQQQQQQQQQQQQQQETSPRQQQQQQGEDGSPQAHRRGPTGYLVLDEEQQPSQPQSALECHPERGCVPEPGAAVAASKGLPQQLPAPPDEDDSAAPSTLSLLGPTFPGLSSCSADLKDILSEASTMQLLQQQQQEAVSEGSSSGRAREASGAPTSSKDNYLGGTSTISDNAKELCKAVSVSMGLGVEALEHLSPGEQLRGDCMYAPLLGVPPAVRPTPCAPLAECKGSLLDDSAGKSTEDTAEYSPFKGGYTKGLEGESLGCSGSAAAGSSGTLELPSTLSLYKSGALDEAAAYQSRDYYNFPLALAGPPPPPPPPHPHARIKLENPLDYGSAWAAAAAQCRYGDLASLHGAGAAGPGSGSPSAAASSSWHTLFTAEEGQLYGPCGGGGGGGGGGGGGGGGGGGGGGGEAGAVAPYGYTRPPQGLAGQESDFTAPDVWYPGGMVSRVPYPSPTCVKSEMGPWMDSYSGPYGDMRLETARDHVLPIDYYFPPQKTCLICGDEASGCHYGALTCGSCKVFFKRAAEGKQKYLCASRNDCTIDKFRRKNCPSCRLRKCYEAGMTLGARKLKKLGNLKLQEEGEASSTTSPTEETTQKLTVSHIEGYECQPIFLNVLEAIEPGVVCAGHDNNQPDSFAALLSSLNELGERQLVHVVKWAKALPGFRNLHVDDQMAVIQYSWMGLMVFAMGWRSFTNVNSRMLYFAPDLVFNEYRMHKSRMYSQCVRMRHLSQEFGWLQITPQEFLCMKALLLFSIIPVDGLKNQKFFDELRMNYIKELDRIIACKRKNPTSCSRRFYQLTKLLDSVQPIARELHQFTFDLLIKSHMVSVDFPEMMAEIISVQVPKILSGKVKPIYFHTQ
Estrogen receptor (Homo sapiens), sequence (P03372 whole entry, looked up): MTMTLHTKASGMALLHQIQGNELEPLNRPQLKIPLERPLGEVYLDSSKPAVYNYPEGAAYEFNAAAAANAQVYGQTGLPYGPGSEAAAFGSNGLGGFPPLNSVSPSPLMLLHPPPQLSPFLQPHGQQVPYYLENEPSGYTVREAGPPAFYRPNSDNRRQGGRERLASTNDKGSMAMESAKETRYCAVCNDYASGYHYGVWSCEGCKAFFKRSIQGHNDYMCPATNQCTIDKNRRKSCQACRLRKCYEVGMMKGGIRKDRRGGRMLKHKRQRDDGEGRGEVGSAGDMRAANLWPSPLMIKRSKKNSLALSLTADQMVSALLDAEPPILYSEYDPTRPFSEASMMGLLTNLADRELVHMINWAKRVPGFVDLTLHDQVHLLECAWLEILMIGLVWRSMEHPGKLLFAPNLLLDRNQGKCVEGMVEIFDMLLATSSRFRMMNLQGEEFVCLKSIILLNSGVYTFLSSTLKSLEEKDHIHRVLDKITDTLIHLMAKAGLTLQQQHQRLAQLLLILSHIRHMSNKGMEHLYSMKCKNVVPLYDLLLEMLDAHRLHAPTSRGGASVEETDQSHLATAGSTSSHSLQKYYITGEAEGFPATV

Row | Compound | outcome [1] | Potency [2] | Potency [3] | Potency [4] | Potency [5] | Potency [6] | outcome [7] | Potency [8] | Potency [9] | Potency (Aromatase (Homo sapiens)) | outcome [10] | Potency [11] | Potency [12] | outcome [13] | Potency [14] | outcome [15] | Potency [16] | Potency [17] | outcome [18] | outcome [19]
1 | CC1(C)C(=O)N(Cl)C(=O)N1Br | inactive | inactive | inactive | inactive | inactive | inactive | inactive | inactive | inactive | inactive | – | – | – | – | – | – | – | – | – | –
2 | COc1cc(C)ccc1C(C)C | inactive | inactive | inactive | – | inactive | – | inactive | inactive | – | inactive | inactive | inactive | inactive | inactive | inactive | inactive | – | – | – | –
3 | Cc1ccc(C)c(N)c1 | inactive | inactive | inactive | inactive | inactive | inactive | inactive | inactive | inactive | inactive | – | – | inactive | inactive | 77 µM (active) | inactive | – | – | – | –
4 | CC1=C(CC(=O)O)c2cc(F)ccc2/C1=C\c1ccc(S(C)(=O)=O)cc1 | inactive | inactive | inactive | inactive | inactive | inactive | inactive | inactive | inactive | inactive | – | inactive | inactive | inactive | inactive | inactive | inactive | inactive | inactive | –
5 | CCCCCCCCCCCCCCCCOP(=O)([O-])OCC[N+](C)(C)C | inactive | inactive | inactive | inactive | inactive | – | – | inactive | inactive | inactive | – | – | – | – | – | – | – | – | – | –
6 | FC(F)(F)C(F)(F)C(F)(F)C(F)(F)C(F)(F)C(F)(F)C(F)(F)C(F)(F)Br | inactive | inactive | inactive | inactive | inactive | inactive | inactive | inactive | inactive | inactive | – | inactive | inactive | inactive | inactive | inactive | – | – | – | –
7 | CCCOCCC | inactive | inactive | inactive | inactive | inactive | – | – | inactive | inactive | inactive | – | inactive | inactive | inactive | inactive | inactive | – | – | – | –
8 | C[C@@H](N)C(=O)O | inactive | inactive | inactive | inactive | inactive | inactive | inactive | inactive | inactive | inactive | – | inactive | – | – | – | – | – | inactive | inactive | inactive
9 | O=Cc1ccc(F)c(Br)c1 | inactive | inactive | inactive | – | inactive | inactive | inactive | inactive | inactive | inactive | inactive | inactive | inactive | inactive | inactive | inactive | – | – | – | –
10 | CCN(CCCc1ccccc1)CCCc1ccccc1 | inactive | 2.02 µM (active) | 1.27 µM (active) | 2.27 µM (active) | inactive | – | inactive | inactive | inactive | inactive | – | inactive | inactive | inactive | inactive | inactive | – | – | – | –
11 | CC(C)CCCCCCc1ccc(OCCOCCO)cc1 | inactive | inactive | – | – | inactive | inactive | inactive | inactive | inactive | – | inactive | – | inactive | inactive | inactive | inactive | inactive | inactive | inactive | inactive
12 | O=C1Nc2ccc([N+](=O)[O-])cc2C1=O | inactive | inactive | – | inactive | – | inactive | inactive | inactive | – | – | inactive | inactive | – | – | – | – | – | – | – | –
13 | NC1=NCC2c3ccccc3Cc3ccccc3N12 (centres undefined) | inactive | 21.1 µM (active) | 26.6 µM (active) | – | inactive | – | inactive | inactive | inactive | inactive | – | inactive | – | – | – | – | – | – | – | –
14 | CC(C)CC(=O)OCc1ccccc1 | inactive | inactive | – | – | inactive | inactive | inactive | inactive | inactive | inactive | inactive | inactive | inactive | inactive | inactive | inactive | – | – | – | –
15 | C=C(C)C(=O)OCCOP(=O)(O)O | inactive | – | inactive | inactive | inactive | inactive | inactive | inactive | inactive | inactive | inactive | inactive | inactive | inactive | – | inactive | – | – | – | –
16 | COC(=O)c1ccc2cc(C(=O)OC)ccc2c1 | inactive | – | inactive | inactive | inactive | inactive | inactive | inactive | inactive | inactive | inactive | inactive | inactive | inactive | inactive | inactive | – | – | – | –
17 | CC(C)NCC(O)COc1ccc(CCOCC2CC2)cc1 (centres undefined) | inactive | 29.8 µM (active) | – | 29.8 µM (active) | inactive | – | inactive | inactive | inactive | inactive | – | inactive | – | – | – | – | – | – | – | –
18 | CCOC(=O)C(Br)c1ccccc1 (centres undefined) | inactive | inactive | – | inactive | inactive | – | inactive | inactive | inactive | inactive | inactive | – | inactive | inactive | inactive | inactive | – | – | – | –
19 | Cc1ccccc1C(=O)Nc1ccc(C(=O)N2CCCC(O)c3cc(Cl)ccc32)c(C)c1 (centres undefined) | inactive | 26.6 µM (active) | – | – | inactive | 23.7 µM (active) | inactive | inactive | – | – | inactive | inactive | – | – | – | – | – | – | – | –
20 | CC/C=C\CCOC(=O)C(C)C | inactive | inactive | – | inactive | inactive | – | inactive | inactive | inactive | inactive | inactive | inactive | inactive | inactive | inactive | inactive | – | – | – | –
